# Several values for one entry are separate records, joined by “and”; a condition that tells them apart may be missing. Identical values can stand only once. Records with an inconclusive call do not appear. Activity calls are given as the source filed them.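 Rule for the calls, unless noted: active = normalized viability below 100% at a tested concentration; inactive = the rest.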
# Assays:
# [1] = viability loss in pontine glioma line – cell-based, SU-DIPG-XVII, MIPE5.0, CellTiter-Glo, qHTS, dose response (AID 1347060; cut-off not given, nearly all actives have AC50 up to about 26 µM;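 for AC50: cells exposed to compound for 48 hours before viability readout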); settings: CellTiter-Glo ATP luminescence
# [2] = viability loss in pontine glioma line – cell-based, SU-DIPG-XIII, MIPE4.0, CellTiter-Glo, qHTS, dose response (AID 1347061; cut-off not given, nearly all actives have AC50 up to about 37 µM;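 note: cells exposed to compound for 48 hours before readout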); settings: CellTiter-Glo ATP luminescence
# [3] = viability loss in pontine glioma line – cell-based, JHH-DIPG-1, MIPE4.0, CellTiter-Glo, qHTS, dose response (AID 1347062; cut-off not given, nearly all actives have AC50 up to about 27 µM;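 for AC50: cells exposed to compound for two days before readout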); settings: JHH-DIPG-1 viability, CellTiter-Glo ATP luminescence
# [4] = viability loss in pontine glioma line – cell-based, SU-DIPG-IV, MIPE4.0, CellTiter-Glo, qHTS, dose response (AID 1347063; cut-off not given, nearly all actives have AC50 up to about 30 µM;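 note: compound exposure lasted 48 hours before the viability readout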); settings: CellTiter-Glo ATP luminescence
# [5] = viability loss in pontine glioma line – cell-based, SU-DIPG-XIII, MIPE5.0, CellTiter-Glo, qHTS, dose response (AID 1347064; cut-off not given, nearly all actives have AC50 up to about 23 µM;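 for AC50: cells exposed to compound for 48 hours before the viability read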); settings: CellTiter-Glo ATP luminescence
# [6] = viability loss in pontine glioma line – cell-based, SU-DIPG-XXV, MIPE5.0, CellTiter-Glo, qHTS, dose response (AID 1347065; cut-off not given, nearly all actives have AC50 up to about 26 µM;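 note: cells exposed to compound for 48 hours before ATP readout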); settings: CellTiter-Glo ATP luminescence
# [7] = growth inhibition of DIPG cells – cell-based, MIPE4.0 library, CellTiter-Glo luminescence, qHTS (AID 1347066; cut-off not given, nearly all actives have AC50 up to about 30 µM;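 note: cells exposed to compound for 48 hours before readout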); settings: SU-DIPG-VI viability, CellTiter-Glo ATP luminescence
# [8] = JHH-DIPG-1 glioma cell viability, MIPE5.0 library, CellTiter-Glo luminescence, qHTS (AID 1347067; cut-off not given, nearly all actives have AC50 up to about 26 µM;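 note: cells exposed to compound for 48 hours before readout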); settings: JHH-DIPG-1 glioma viability, CellTiter-Glo ATP luminescence
# [9] = growth inhibition of DIPG cells – cell-based, MIPE5.0 library, qHTS (AID 1347068; cut-off not given, nearly all actives have IC50 up to about 30 µM;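 for IC50: cells exposed to compound for 48 hours before viability readout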); settings: SU-DIPG-XXV viability
# [10] = viability loss with induced miR-34 in A549 – imaging, A549 dox-inducible miR-34, nuclei and caspase counts, primary screen (AID 1347080;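 active = compounds whose cell count with miR-34 switched on is under 0.7 times the count with it off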); settings: A549 miR-34 inducible, Hoechst nuclei count, 48 h
# [11] = MELAS cybrid and Rieske KO viability enhancers – cell-based, MELAS cybrids, Rieske KO mouse fibroblasts, CellTiter-Glo, primary screen (AID 1508586;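 active = mean z-score across replicates of 1.96 or higher in either the MELAS or the Rieske mutant cell line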;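 note: z relative to plate mean and SD of compound and empty wells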); settings: low glucose
# [12] = drug combination growth inhibition, ovarian cancer – cell-based, oncology-focused library, rucaparib conditional, profiling panel (AID 1508598); settings: patient-derived ovarian cancer cells, CellTiter-Glo viability, 144 h, stronger effect = lower value
# [13] = compounds altering HSF1 focus formation in cells – imaging, Selleck Cancer Library (AID 1347162; in the data active = plate-normalised HSF1 focus index below about 0.46); settings: human cells, HSF1 nuclear foci imaging, at 10 µM; SSMD: measured here: HSF1 foci SSMD mean; cell count: measured here: cell number; plate-normalised HSF1 focus index: stronger effect = lower value
# [14] = stronger effect = lower value, cell number ratio, induced over uninduced
# [15] = measured here: relative caspase fold change +Dox/-Dox
# [16] = measured here: total cells with miR-34 induction, stronger effect = lower value
# [17] = measured here: total cells without miR-34 induction
# [18] = MELAS cybrid survival, CellTiter-Glo 48 h, stronger effect = higher value
# [19] = Rieske KO mouse fibroblast survival, CellTiter-Glo 72 h
# [20] = at 0.000305 µM, OCI-C5x cells, with rucaparib 10 µM, 100% = cells with rucaparib alone
# [21] = at 0.000305 µM, OCI-C5x cells, without rucaparib
# [22] = at 0.000305 µM, OCI-P5x cells, with rucaparib 20 µM, 100% = cells with rucaparib alone
# [23] = at 0.000305 µM, OCI-P5x cells, without rucaparib
# [24] = at 0.00122 µM, OCI-C5x cells, with rucaparib 10 µM, 100% = cells with rucaparib alone
# [25] = at 0.00122 µM, OCI-C5x cells, without rucaparib
# [26] = at 0.00122 µM, OCI-P5x cells, with rucaparib 20 µM, 100% = cells with rucaparib alone
# [27] = at 0.00122 µM, OCI-P5x cells, without rucaparib
# [28] = at 0.00488 µM, OCI-C5x cells, with rucaparib 10 µM, 100% = cells with rucaparib alone
# [29] = at 0.00488 µM, OCI-C5x cells, without rucaparib
# [30] = at 0.00488 µM, OCI-P5x cells, with rucaparib 20 µM, 100% = cells with rucaparib alone
# [31] = at 0.00488 µM, OCI-P5x cells, without rucaparib
# [32] = at 0.0195 µM, OCI-C5x cells, with rucaparib 10 µM, 100% = cells with rucaparib alone
# [33] = at 0.0195 µM, OCI-C5x cells, without rucaparib
# [34] = at 0.0195 µM, OCI-P5x cells, with rucaparib 20 µM, 100% = cells with rucaparib alone
# [35] = at 0.0195 µM, OCI-P5x cells, without rucaparib
# [36] = at 0.0781 µM, OCI-C5x cells, with rucaparib 10 µM, 100% = cells with rucaparib alone
# [37] = at 0.0781 µM, OCI-C5x cells, without rucaparib
# [38] = at 0.0781 µM, OCI-P5x cells, with rucaparib 20 µM, 100% = cells with rucaparib alone
# [39] = at 0.0781 µM, OCI-P5x cells, without rucaparib
# [40] = at 0.313 µM, OCI-C5x cells, with rucaparib 10 µM, 100% = cells with rucaparib alone
# [41] = at 0.313 µM, OCI-C5x cells, without rucaparib
# [42] = at 0.313 µM, OCI-P5x cells, with rucaparib 20 µM, 100% = cells with rucaparib alone
# [43] = at 0.313 µM, OCI-P5x cells, without rucaparib
# [44] = at 1.25 µM, OCI-C5x cells, with rucaparib 10 µM, 100% = cells with rucaparib alone
# [45] = at 1.25 µM, OCI-C5x cells, without rucaparib
# [46] = at 1.25 µM, OCI-P5x cells, with rucaparib 20 µM, 100% = cells with rucaparib alone
# [47] = at 1.25 µM, OCI-P5x cells, without rucaparib
# [48] = at 5 µM, OCI-C5x cells, with rucaparib 10 µM, 100% = cells with rucaparib alone
# [49] = at 5 µM, OCI-C5x cells, without rucaparib
# [50] = at 5 µM, OCI-P5x cells, with rucaparib 20 µM, 100% = cells with rucaparib alone
# [51] = at 5 µM, OCI-P5x cells, without rucaparib
smiles,measurement,setting,value
Cc1cccc(-c2[nH]ncc2-c2ccc3ncccc3n2)n1,outcome,[1],inactive
same,outcome,[2],inactive
same,outcome,[3],inactive
same,outcome,[4],inactive
same,outcome,[5],inactive
same,outcome,[6],inactive
same,outcome,[7],inactive
same,outcome,[8],inactive
same,outcome,[9],inactive
same,fold change,[10]; [14],0.969 (inactive) and 0.891 (inactive)
same,fold change,[10]; [15],0.983 and 0.417
same,cell count,[10]; [16],9850 and 8880
same,cell count,[10]; [17],10200 and 9960
same,z-score,[11]; [18],-0.572 (inactive)
same,z-score,[11]; [19],0.111
C=CC(=O)N1CCC[C@@H](n2nc(-c3ccc(Oc4ccccc4)cc3)c3c(N)ncnc32)C1,AC50,[1],5.9 µM (active)
same,AC50,[2],18.7 µM (active)
same,AC50,[3],23.5 µM (active)
same,AC50,[4],5.26 µM (active)
same,AC50,[5],20.9 µM (active)
same,AC50,[6],9.34 µM (active)
same,AC50,[7],16.6 µM (active)
same,AC50,[8],16.6 µM (active)
same,outcome,[9],inactive
same,viability,[12]; [20],99.2% (active)
same,viability,[12]; [21],119% (inactive)
same,viability,[12]; [22],88.6% (active)
same,viability,[12]; [23],94.3% (active)
same,viability,[12]; [24],108% (inactive)
same,viability,[12]; [25],118% (inactive)
same,viability,[12]; [26],77.7% (active)
same,viability,[12]; [27],48.3% (active)
same,viability,[12]; [28],106% (inactive)
same,viability,[12]; [29],108% (inactive)
same,viability,[12]; [30],95.6% (active)
same,viability,[12]; [31],103% (inactive)
same,viability,[12]; [32],112% (inactive)
same,viability,[12]; [33],112% (inactive)
same,viability,[12]; [34],93.8% (active)
same,viability,[12]; [35],103% (inactive)
same,viability,[12]; [36],114% (inactive)
same,viability,[12]; [37],111% (inactive)
same,viability,[12]; [38],86.9% (active)
same,viability,[12]; [39],100% (inactive)
same,viability,[12]; [40],112% (inactive)
same,viability,[12]; [41],120% (inactive)
same,viability,[12]; [42],86.1% (active)
same,viability,[12]; [43],91.8% (active)
same,viability,[12]; [44],108% (inactive)
same,viability,[12]; [45],125% (inactive)
same,viability,[12]; [46],92.3% (active)
same,viability,[12]; [47],93.7% (active)
same,viability,[12]; [48],113% (inactive)
same,viability,[12]; [49],121% (inactive)
same,viability,[12]; [50],57.3% (active)
same,viability,[12]; [51],88.7% (active)
Cc1ccccc1C(C(=O)NC1CCCCC1)N(C(=O)Cn1ccnc1C)c1cccc(F)c1 (stereo not drawn),outcome,[1],inactive
same,outcome,[2],inactive
same,outcome,[3],inactive
same,outcome,[4],inactive
same,outcome,[5],inactive
same,outcome,[6],inactive
same,outcome,[7],inactive
same,outcome,[8],inactive
same,outcome,[9],inactive
same,fold change,[10]; [14],0.844 (inactive)
same,fold change,[10]; [15],0.447
same,cell count,[10]; [16],8020
same,cell count,[10]; [17],9500
same,z-score,[11]; [18],0.145 (inactive)
same,z-score,[11]; [19],0.11
Cn1c(=O)c(F)c(Nc2ccc(I)cc2F)c2c(=O)n(C[C@@H](O)CO)cnc21,AC50,[1],0.0661 µM (active)
same,AC50,[2],0.264 µM (active)
same,AC50,[3],0.235 µM (active)
same,AC50,[4],3.32 µM (active)
same,AC50,[5],0.132 µM (active)
same,AC50,[6],0.295 µM (active)
same,outcome,[7],inactive
same,AC50,[8],0.0661 µM (active)
same,IC50,[9],1.86 µM (active)
same,SSMD,[13],1.8
same,cell count,[13],7260
same,plate-normalised HSF1 focus index,[13],1.1 (inactive)
same,viability,[12]; [20],107% (inactive)
same,viability,[12]; [21],128% (inactive)
same,viability,[12]; [22],96.8% (active)
same,viability,[12]; [23],106% (inactive)
same,viability,[12]; [24],102% (inactive)
same,viability,[12]; [25],116% (inactive)
same,viability,[12]; [26],81.5% (active)
same,viability,[12]; [27],78.8% (active)
same,viability,[12]; [28],104% (inactive)
same,viability,[12]; [29],118% (inactive)
same,viability,[12]; [30],69% (active)
same,viability,[12]; [31],76.3% (active)
same,viability,[12]; [32],102% (inactive)
same,viability,[12]; [33],111% (inactive)
same,viability,[12]; [34],59.1% (active)
same,viability,[12]; [35],66.1% (active)
same,viability,[12]; [36],88.1% (active)
same,viability,[12]; [37],103% (inactive)
same,viability,[12]; [38],54.4% (active)
same,viability,[12]; [39],64.1% (active)
same,viability,[12]; [40],86.7% (active)
same,viability,[12]; [41],88.4% (active)
same,viability,[12]; [42],43.7% (active)
same,viability,[12]; [43],47.9% (active)
same,viability,[12]; [44],58.9% (active)
same,viability,[12]; [45],92.3% (active)
same,viability,[12]; [46],34.4% (active)
same,viability,[12]; [47],38.4% (active)
same,viability,[12]; [48],49.3% (active)
same,viability,[12]; [49],61.2% (active)
same,viability,[12]; [50],2.17% (active)
same,viability,[12]; [51],26.7% (active)
CCOC(=O)N1CCN(/[N+]([O-])=N/Oc2ccc([N+](=O)[O-])cc2[N+](=O)[O-])CC1,AC50,[1],16.6 µM (active)
same,outcome,[2],inactive
same,AC50,[3],5.9 µM (active)
same,AC50,[4],4.18 µM (active)
same,AC50,[5],4.17 µM (active)
same,AC50,[6],3.32 µM (active)
same,AC50,[7],10.5 µM (active)
same,AC50,[8],4.17 µM (active)
same,IC50,[9],23.5 µM (active)
same,fold change,[10]; [14],1.15 (inactive)
same,fold change,[10]; [15],1.4
same,cell count,[10]; [16],2110
same,cell count,[10]; [17],1840
NC(=O)Nc1cc(-c2cccc(F)c2)sc1C(=O)N[C@H]1CCCNC1,AC50,[1],1.48 µM (active)
same,AC50,[2],20.9 µM (active)
same,AC50,[3],0.526 µM (active)
same,AC50,[4],5.9 µM (active)
same,AC50,[5],2.09 µM (active)
same,AC50,[6],1.18 µM (active)
same,AC50,[7],18.7 µM (active)
same,AC50,[8],3.32 µM (active)
same,IC50,[9],2.95 µM (active)
same,SSMD,[13],-1.43
same,cell count,[13],7360
same,plate-normalised HSF1 focus index,[13],0.95 (inactive)
same,viability,[12]; [20],130% (inactive)
same,viability,[12]; [21],94.3% (active)
same,viability,[12]; [22],76% (active)
same,viability,[12]; [23],79.5% (active)
same,viability,[12]; [24],134% (inactive)
same,viability,[12]; [25],97.4% (active)
same,viability,[12]; [26],73.7% (active)
same,viability,[12]; [27],86.4% (active)
same,viability,[12]; [28],117% (inactive)
same,viability,[12]; [29],97.4% (active)
same,viability,[12]; [30],56.6% (active)
same,viability,[12]; [31],87.5% (active)
same,viability,[12]; [32],108% (inactive)
same,viability,[12]; [33],81.6% (active)
same,viability,[12]; [34],55.1% (active)
same,viability,[12]; [35],90.2% (active)
same,viability,[12]; [36],81.1% (active)
same,viability,[12]; [37],53.1% (active)

# From PubChem BioAssay
